This is an account of results in PubChem BioAssay (NCI).

This is part of a sample that, as a whole, favours compounds with a hit. Of some 83,000 tested, about 20% had one in any assay.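 48-hour exposure, single concentration, 96-well plates; percent growth endpoint where 0 means no net growth. Active: below 10.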 Values without a mark were called inactive. Activity calls are given as the source filed them.

The test concerns DU-145 prostate. Description: NCI-60 one-dose screen, 48 h (100 = growth as untreated, 0 = no growth, -100 = all killed). The settings on record: 10 µM unless noted.
As to `COc1ccc(-c2nnc(SCC(=O)Nc3ccc(C(=O)/C=C/c4cc(OC)c(OC)c(OC)c4)cc3)n2-c2ccccc2)cc1OC`, the growth was -29.4% [100 µM] (active).

Regarding `COc1ccc2cn3c4ccc(O)cc4[nH]c(=O)c3c2c1`, the growth is 11.5%.

Consider `COc1ccc(/C=N/c2cc(C(C)(C)C)nn2-c2ccccc2)cc1`, for which the growth is 113%.

Regarding `CCCCCCCCCCC1OC(C)CC(C)O1` (configuration not stated), the growth was 104%.

As for `S=C(N/N=C/c1cc(Cl)cc(Cl)c1)NC12CC3CC(CC(C3)C1)C2`, the growth is 77.4%.

For the molecule `CCOC1=C(Cl)C(=O)C(OCC)=C(Cl)C1=O`, the growth was 106%.

As for `COC(=O)/C=C1/CCCCC1(C)C(=O)OC` (configuration not stated), the growth was 112%.

On to `CCCCCCCCCCC(C[N+](C)(C)C/C=C/c1ccccc1)C(O)c1ccccc1` (configuration not stated), for which the growth is 1.19% (active).

Take `C=CC1CN2CCC1CC2C(O)c1ccnc2ccc(OC)cc12` (configuration not stated): the growth is 127%.

Turning to `CC(=O)c1ccc2c(c1)c1ccccc1n2C`, the growth is 104%.

For the molecule `CC(=O)Nc1nc(C)c(C(=O)NNS(=O)(=O)c2ccccc2)s1`, the growth was 135%.

Consider `Cc1cc2cn3c4ccc(O)cc4nc(N)c3c2cc1C`, for which the growth was 4.25% (active).

On to `COc1cc(-c2nn(-c3ccc(NC(=O)Nc4ccc(Cl)c(Cl)c4)cc3)cc2-c2ccncc2)ccc1Cl`, for which the growth is 40.8%.

For `CCOC(=O)c1sc(NS(=O)(=O)c2ccccc2)nc1C`, the growth is 145%.

Consider `Clc1ccc(I)c2ccccc12`, for which the growth is 111%.

As to `N#Cc1c2cccnc2c2nnc3cc(Cl)c(Cl)cc3n12`, the growth was 36.4%.

For `COc1ccc(C(=O)NCCNc2nccc(-c3c(-c4ccc(F)cc4)nc4sccn34)n2)cc1`, the growth is 59.1%.
